# Screening data from PubChem BioAssay.
# NSD2 HMT inh = blocks human histone methyltransferase NSD2; NSD2 peptide methylation, AlphaScreen, 120 min; inhibition, % at 12.5 µM; actives 0.54% (n = 310,000); AID 743445; in the data active means inhibition above about 50%
# CASP6 VEID inh = inhibitors of human caspase-6 | P55212 | purified caspase-6, Z-VEID-R110 cleavage fluorescence | inhibition, % at 12.5 µM | actives 0.53% (n = 350,000) | AID 686996;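 active means mean inhibition across replicates at least about 35%, with every replicate also reaching that limit, limit read from the data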;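 further: 0% = median of neutral control wells and 100% = no fluorescence left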
# ALR H2O2 inh = human ALR oxidase inhibition via reduced H2O2. P55789. actives 3.8% (n = 290,000). inhibition, % (concentration not given with the values). purified ALR, DTT oxidation, H2O2 HRP-luminol luminescence;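 active means mean replicate inhibition above about 79%, with every replicate also reaching it, limit read from the data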
# SUMO Mot1 rescue = SUMOylation pathway inhibition by Mot1-301 growth rescue | actives 1% (n = 320,000) | growth rescue, % at 18.8 µM | S. cerevisiae Mot1-301 growth rescue, ATP luminescence, 38.5C; percent above DMSO median, 100 means doubled | AID 2716;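 active means every valid replicate shows activation above 250% relative to neutral control wells; inactive means the rest, any valid replicate at or below 250%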;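 further: OY570 slx delta 5 strain wells were the positive control but not used for scaling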
# CDK5 p35 inh = blocks human CDK5/p35 kinase activity; Q00535+Q15078; Recombinant CDK5/p35, ADP-Glo luminescence, 60 min; inhibition, % at 10 µM; actives 0.01% (n = 330,000); AID 488839;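 active means highest replicate inhibition of at least 50% and at least 75% of replicates reaching 50%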;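 further: plate controls were DMSO neutral control for no effect and GW8510 at 10 µM for full effect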
# Target sequence (Q00535 whole entry, looked up): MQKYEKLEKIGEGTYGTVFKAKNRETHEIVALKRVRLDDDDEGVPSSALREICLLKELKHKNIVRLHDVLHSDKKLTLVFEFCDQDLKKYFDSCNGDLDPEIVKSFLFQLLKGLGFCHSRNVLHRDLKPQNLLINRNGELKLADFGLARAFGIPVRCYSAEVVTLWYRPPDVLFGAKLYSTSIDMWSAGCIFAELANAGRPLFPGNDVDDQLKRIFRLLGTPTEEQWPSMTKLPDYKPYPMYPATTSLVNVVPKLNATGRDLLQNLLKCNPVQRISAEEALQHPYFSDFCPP
# Target sequence (Q15078 whole entry, looked up): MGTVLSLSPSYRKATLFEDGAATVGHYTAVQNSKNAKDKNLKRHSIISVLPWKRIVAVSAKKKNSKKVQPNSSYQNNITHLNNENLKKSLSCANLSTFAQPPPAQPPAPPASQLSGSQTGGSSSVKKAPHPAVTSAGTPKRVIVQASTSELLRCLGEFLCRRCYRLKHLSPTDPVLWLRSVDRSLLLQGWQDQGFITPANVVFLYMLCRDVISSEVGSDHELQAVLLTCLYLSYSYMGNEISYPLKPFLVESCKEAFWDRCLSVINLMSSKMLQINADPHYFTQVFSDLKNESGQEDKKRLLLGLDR
# Glyco luc inh = N-linked glycosylation inhibition; reporter increase, % at 12.5 µM; AID 588692; D54 ERlucT glycosylation luciferase reporter, 24 h; percent of 100 nM tunicamycin response; actives 0.23% (n = 360,000);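 active means mean luciferase reporter signal, scaled so untreated is 0 and the glycosylation-blocking control 100, at or above a set limit in every replicate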;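 further: luciferase carries N-glycosylation sites so blocking glycosylation raises the light; 0% = median of neutral control wells and 100% = median of 100 nM tunicamycin wells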
# * hit, by the source's call; nt = no result given. In the library only some 3.9% were active in any assay of this set; here they are far more common.
SMILES,NSD2 HMT inh,CASP6 VEID inh,ALR H2O2 inh,SUMO Mot1 rescue,CDK5 p35 inh,Glyco luc inh
C[C@@H]1CN([C@H](C)CO)C(=O)c2cc(NC(=O)Nc3ccc(C(F)(F)F)cc3)ccc2O[C@@H]1CN(C)Cc1ccc(C(=O)Nc2ccccc2N)cc1,nt,-2.6,nt,nt,nt,nt
Cn1cccc1/C=N/n1c(-c2ccc(Cl)cc2Cl)n[nH]c1=S,8.9,nt,97.0*,49.1,2.4,1.6
CCN(CC)c1ccc(NC(=O)CN2CCN(CC(=O)Nc3ccc(F)cc3)CC2)cc1,7.2,nt,98.5*,4.7,-2.4,-3.4
CCC(=O)N1CCCCN2[C@H](CO)[C@H](c3ccc(C#Cc4cccnc4)cc3)[C@H]2C1,nt,-5.2,nt,nt,nt,nt
Cc1ccc(S(=O)(=O)NNC(=S)Nc2cccc(F)c2)cc1,3.6,1.7,98.8*,-8.8,1.1,1.4
COC(=O)C[C@@H]1CC[C@@H]2[C@H](COc3ccc(NC(=O)Nc4cc(C)cc(C)c4)cc3C(=O)N2C)O1,nt,2.3,nt,nt,nt,nt
CCOc1cc(CNCC(O)c2ccccc2)cc(Cl)c1OC (centres undefined),0.3,-2.1,99.4*,-15.6,-1.1,1.3
O=C(O)c1ccccc1-c1ccccc1C(=O)Nc1ccc(F)cc1,0.6,0.9,1.8,26.4,1.9,0.8
Cc1ccc(N2C(=O)CS/C2=C(\C(Cl)=C(Cl)Cl)[N+](=O)[O-])cc1,4.0,9.3,98.2*,-4.1,1.0,2.0
Cc1ccccc1S(=O)(=O)NCC[C@H]1CC[C@@H](NC(=O)C2CCCCC2)[C@H](CO)O1,nt,0.8,nt,nt,nt,nt
Cc1[nH]c2ccccc2c1C(C[N+](=O)[O-])c1cccs1 (centres undefined),2.1,-0.4,59.0,-3.8,0.6,-4.1
Cc1cc(N2C(=O)C(O)=C(C(=O)c3ccco3)C2c2cccc(Oc3ccccc3)c2)no1 (centres undefined),9.8,21.1,93.9*,193.4,nt,3.4
O=C(NC1CC1)C1CCN(C2CCN(Cc3ccccc3C(F)(F)F)CC2)CC1,-1.0,-2.4,-0.7,312.6*,-0.7,-0.7
N#C[C@@H]1[C@H](c2ccccc2-c2ccccc2)[C@H](CO)N1C(=O)Cc1ccncc1,nt,-4.3,nt,nt,nt,nt
CCC(=O)N[C@@H]1CC[C@@H](CC(=O)NCCN2CCCCC2)O[C@@H]1CO,nt,-9.9,nt,nt,nt,nt
COc1cccc2[nH]c(C(=O)NCC3CCCO3)cc12 (centres undefined),0.5,0.9,-30.0,3.2,-0.3,-0.5
O=C(Cc1ccccn1)NCC[C@@H]1CC[C@H](NC(=O)Nc2ccc(Cl)cc2)[C@H](CO)O1,nt,2.1,nt,nt,nt,nt
O=C(O)CC(SCC(=O)Nc1ccccc1)C(=O)O (centres undefined),-0.6,-0.8,-10.5,-14.5,1.1,0.2
CO[C@@H]1CN(C)C(=O)c2ccc(NC(=O)C3CC3)cc2OC[C@@H](C)N(C(=O)Cc2ccccn2)C[C@H]1C,nt,38.7*,nt,nt,nt,nt
Cc1ccc(NC(=O)NC(=O)CN2CCN(c3ccc(O)cc3)CC2)c(C)c1,19.9,3.7,99.4*,188.5,0.5,-2.0
O=C(NCc1ccccc1Cl)c1cccc2c1C(=O)c1ccc(-c3ccc(OC(F)(F)F)cc3)cc1S2(=O)=O,nt,nt,4.1,-1.6,-0.6,304.1*
CC(O)(CS(=O)(=O)Cc1ccccc1)C(=O)Nc1cccc(C(F)(F)F)c1 (centres undefined),-3.5,39.8*,-1.5,-5.2,0.5,1.8
CC(=O)Nc1ccc(S(=O)(=O)NNC(=O)c2cc3c4ccccc4n(C)c3s2)cc1,-0.3,nt,98.4*,nt,-0.6,-1.6
N#Cc1c(SCC(=O)Nc2cccc(F)c2)sc2c(O)cc(=O)[nH]c12,3.5,43.7*,98.8*,-12.3,9.9,2.4
C[C@@H]1CN([C@@H](C)CO)C(=O)c2ccccc2-c2ccccc2CO[C@@H]1CN(C)CC1CC1,nt,-3.5,nt,nt,nt,nt
SMILES,NSD2 HMT inh,CASP6 VEID inh,ALR H2O2 inh,SUMO Mot1 rescue,CDK5 p35 inh,Glyco luc inh
C/C=C/c1ccc([C@H]2[C@@H](CNC(=O)c3ccncc3)N(C(=O)CC)[C@H]2CO)cc1,nt,-1.0,nt,nt,nt,nt
S=C(c1ccc(N2CCCC2)cc1)N1CCCCC1,-2.8,nt,98.6*,364.8,0.7,1.4
COc1ccc(CCn2c(N3CCOCC3)nc3c2c(=O)[nH]c(=O)n3C)cc1,0.9,nt,99.2*,14.1,-1.4,1.8
C[C@@H](O)CC(=O)O,nt,-0.9,0.8,14.2,1.2,1.5
CNC(=O)C[C@@H]1CC[C@H]2[C@H](COc3ccc(NC(=O)Nc4cccc(C)c4)cc3C(=O)N2C)O1,nt,-0.1,nt,nt,nt,nt
COc1ccccc1NC(=O)N(C)C[C@H]1Oc2ncc(Br)cc2C(=O)N([C@@H](C)CO)C[C@@H]1C,nt,0.1,nt,nt,nt,nt
CN1CC(=O)N(CC(=O)Nc2ccc(N(C)C)cc2)c2ccccc2C1=O,6.6,nt,98.9*,-17.9,1.4,5.6
COc1ccc(Br)cc1-c1noc(-c2ccccc2F)n1,0.0,nt,2.3,-14.3,1.2,0.6
O=C(Cn1cc(C(F)(F)F)ccc1=O)N/N=C/c1ccc(Cl)c(Cl)c1,0.0,3.3,-21.0,-9.5,-2.0,3.5
O=S(=O)(N[C@H]1CC[C@@H](CCn2cc(-c3cccnc3)nn2)O[C@@H]1CO)c1ccccc1,nt,-1.0,nt,nt,nt,nt
Cc1ccc(-c2cnc3c(c2)C(=O)N([C@@H](C)CO)C[C@@H](C)[C@H](CN(C)CC2CCOCC2)O3)cc1,nt,-2.2,nt,nt,nt,nt
COc1ccc(N2CCN(CCNC(=O)C3CC(=O)N(C4CCCC4)C3)CC2)cc1 (centres undefined),12.4,nt,86.1*,12.2,1.6,0.5
COc1cccc(/C=C2\SC(=S)N(NS(=O)(=O)c3ccccc3)C2=O)c1OC,11.4,3.4,97.5*,-1.4,0.1,0.1
COc1cccc(-c2ccc3n(c2=O)C[C@@H]2[C@@H](CO)[C@H](C(=O)N(C)C)N(C(=O)C4CC4)[C@H]32)c1,nt,0.7,nt,nt,nt,nt
Cn1nc(C(F)(F)F)c(/C=N/OC(=O)c2ccccc2Cl)c1SCc1ccccc1Cl,0.8,nt,-2.5,-5.1,0.1,58.0*
Cc1ccccc1Oc1cc(-n2ncc(Cl)c(Cl)c2=O)ncn1,1.0,0.2,96.9*,-36.0,-1.0,-21.6
COC(=O)c1cn(C(=O)/C=C/c2ccc(OC)c(OC)c2)c2ccccc12,nt,nt,8.2,91.8,0.7,36.4*
CC(C)NC(=O)N1[C@H](CO)[C@@H](c2ccccc2)C12CN(C(=O)Cc1cccnc1)C2,nt,42.0*,nt,nt,nt,nt
C=CCn1c(CSc2nc3ccccc3s2)nnc1SCC(=O)NCCN1CCOCC1,0.1,nt,5.1,-2.2,-2.1,0.2
C[C@H]1CCCCO[C@H](CN(C)Cc2ccc(C(=O)O)cc2)[C@@H](C)CN([C@@H](C)CO)C(=O)c2cc(NS(C)(=O)=O)ccc2O1,nt,0.4,nt,nt,nt,nt
C/C(=N/NC(=O)CSc1nc2ccccc2n1C)c1ccc(O)cc1,-3.1,2.1,99.0*,0.0,0.4,-1.0
NC(=O)c1cc2c(s1)-c1cc(Cl)ccc1SC2,-0.4,-2.2,-9.7,351.1*,-0.7,-0.6
COc1cccc(OCC(=O)Nc2ccncc2)c1,10.2,-3.7,-4.7,-14.7,0.0,0.6
CCNc1nc(OC)nc(Oc2ccc(=O)n(-c3ccccc3)n2)n1,7.1,nt,2.1,1.9,-1.5,2.0
Nc1cccc(C(=O)Nc2ccc3nc(-c4cccnc4)[nH]c3c2)c1,-1.3,5.4,99.3*,7.4,-0.5,2.4
